Results taken from PubChem BioAssay (Tox21).
Where “and” joins values, the source holds several entries; their conditions need not be identical. Equal entries are not always repeated. Records with an inconclusive call do not appear. A structure can be active in one record and inactive in another. Calls of active or inactive are those of the source. Unless noted, calls follow the shape of the dose curve; as a rule, active = well fitted curve in the direction sought with a large enough effect in the repeat runs; inconclusive = weak or mixed curves; inactive = no such curve, though single readings can be large; an effect the other way counts as inactive or inconclusive.

Columns and labels:
[1] = qHTS assay to identify small molecule agonists of the hypoxia (HIF-1) signaling pathway - cell viability counter screen (AID 1224844; calls by dose curve; also: nearly all actives have a fitted effect of over 50% in size; also: potency is read from the fitted curve at half-maximal effect)
Procedure, shortened: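 HRE-bla ME-180 cells, 2,000/well in 0.5% dialyzed FBS medium, treated 17 h at 37C with compounds. Viability read in the same wells as the bla reporter, by CellTiter-Glo luminescence after 30 min at room temperature.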

[2] = qHTS assay to identify small molecule agonists of the hypoxia (HIF-1) signaling pathway (AID 1224846; active = well fitted activation curve with a large enough effect in the signal ratio in the repeat runs, not every such curve was filed as active; the % refers to the signal ratio; also: % is scaled to controls: 0 for no effect and ±100 for the full control effect)
Procedure, shortened: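 HRE-bla ME-180 beta-lactamase reporter cells in medium with 0.5% dialyzed FBS, pre-incubated 5 h then exposed to compounds 17 h at 37C, 5% CO2; reporter induction read with CCF4-AM FRET substrate.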

[3] = qHTS assay to identify small molecule agonists of H2AX - cell viability counter screen (AID 1224847; calls by dose curve; also: nearly all actives have a fitted effect of over 30% in size; also: potency is read from the fitted curve at half-maximal effect)
Procedure, shortened: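 Cells plated first: CHO-K1, 1000 per well in 10% FBS medium, incubated overnight at 37C. Then 15-point compound titration added (final DMSO 0.76%) for 3 hr. Finally CellTiter-Glo added and luminescence read.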

[4] = qHTS assay to identify small molecule antagonists of the estrogen related receptor (ERR) signaling pathway from Tox21 library (AID 1224848); also: nearly all actives have a fitted effect of over 50% in size; also: potency is read from the fitted curve at half-maximal effect
Procedure, shortened: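 Reading was by luminescence 30 min after ONE-Glo addition. Before that, ERR cells at 2,000 per well had rested 6 h at 37 C/5% CO2 and then received pin-tooled compounds in DMSO for 18 h at 37 C.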

[5] = qHTS assay to identify small molecule agonists of the estrogen related receptor (ERR) signaling pathway from Tox21 library (AID 1224849; calls by dose curve; also: % is scaled to controls: 0 for no effect and ±100 for the full control effect; nearly all actives have a fitted effect of over 15% in size); conditions: ERR reporter cell line, ONE-Glo luciferase, 18 h; at 92.4 µM (top of the series) unless noted
Procedure, shortened: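 ERR reporter cells (NTP line) pre-incubated 6 hours at 37 C, then exposed to compounds for 18 hours at 37 C. ONE-Glo luciferase luminescence was read after 30 minutes at room temperature.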

[6] = qHTS RealTime-Glo MT Cell Viability Assay in HepG2 cells - 24 hour (AID 1224867); also: % is scaled to controls: 0 for no effect and ±100 for the full control effect; nearly all actives have a fitted effect of over 50% in size
Procedure, shortened: (§1)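 HepG2 cells (600/well) were dispensed with RealTime-Glo reagents, incubated 5 h at 37 °C, then treated with compounds in DMSO for up to 40 h. Nonlytic NanoLuc luminescence reflecting viable cells was read at each stated time point.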

[7] = qHTS RealTime-Glo MT Cell Viability Assay in HEK293 cells - 32 hour (AID 1224868); also: nearly all actives have a fitted effect of over 50% in size; also: potency is read from the fitted curve at half-maximal effect
Procedure, shortened: (§2)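 HEK293 cells seeded with NanoLuc/prosubstrate reagent, rested 5 h at 37 C, then dosed and kept at 37 C up to 40 h. Nonlytic real-time luminescence from viable cells read at 0, 8, 16, 24, 32 and 40 h.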

[8] = A CellTox Green Cytotoxicity Assay to monitor cytotoxicity in HEK293 cells - 0 hour (AID 1224869)
Procedure, shortened: (§3)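 HEK293 cells, 600/well, were preincubated 5 hours and then exposed to compounds at 37 C for up to 40 hours. A cell-impermeant cyanine dye staining dead-cell DNA was read by fluorescence at 0, 8, 16, 24, 32 and 40 h time points.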

[9] = qHTS RealTime-Glo MT Cell Viability Assay in HepG2 cells - 40 hour (AID 1224870)
Procedure, shortened: (§4)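 Real-time viability: cells seeded at 600 per well together with NanoLuc and cell-permeant prosubstrate, compounds added after 5 h incubation. Luminescence tracked at 0, 8, 16, 24, 32 and 40 h of exposure.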

[10] = A CellTox Green Cytotoxicity Assay to monitor cytotoxicity in HEK293 cells - 40 hour (AID 1224871); also: nearly all actives have a fitted effect of over 45% in size; also: potency is read from the fitted curve at half-maximal effect
Procedure, shortened: as §3

[11] = qHTS RealTime-Glo MT Cell Viability Assay in HEK293 cells - 16 hour (AID 1224872); also: nearly all actives have a fitted effect of over 50% in size; also: potency is read from the fitted curve at half-maximal effect
Procedure, shortened: as §2

[12] = qHTS RealTime-Glo MT Cell Viability Assay in HEK293 cells - 40 hour (AID 1224874); conditions: RealTime-Glo luminescence; max response: stronger effect = lower value; also: nearly all actives have a fitted effect of over 50% in size; also: potency is read from the fitted curve at half-maximal effect; as to max response: % is scaled to controls: 0 for no effect and ±100 for the full control effect
Procedure, shortened: (§5)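 600 cells/well were plated with the nonlytic NanoLuc/prosubstrate reagent, pre-incubated 5 h, then given 23 nL of compound in DMSO. Incubation at 37 C for 40 h, with luminescence from viable-cell-reduced substrate read repeatedly from 0 h.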

[13] = A CellTox Green Cytotoxicity Assay to monitor cytotoxicity in HEK293 cells - 24 hour (AID 1224875); also: nearly all actives have a fitted effect of over 45% in size; also: potency is read from the fitted curve at half-maximal effect; as to activity change: % is scaled to controls: 0 for no effect and ±100 for the full control effect
Procedure, shortened: as §3

[14] = A CellTox Green Cytotoxicity Assay to monitor cytotoxicity in HepG2 cells - 16 hour (AID 1224876); also: nearly all actives have a fitted effect of over 45% in size; also: potency is read from the fitted curve at half-maximal effect
Procedure, shortened: (§6)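 HepG2 cells, 600/well, preincubated 5 h with CellTox Green dye, then exposed to Tox21 compounds in DMSO at 37 C for up to 40 h. Dead-cell DNA fluorescence read at the indicated time point.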

[15] = qHTS RealTime-Glo MT Cell Viability Assay in HepG2 cells - 32 hour (AID 1224877); also: % is scaled to controls: 0 for no effect and ±100 for the full control effect; nearly all actives have a fitted effect of over 55% in size
Procedure, shortened: as §1

[16] = A CellTox Green Cytotoxicity Assay to monitor cytotoxicity in HepG2 cells - 40 hour (AID 1224879); also: nearly all actives have a fitted effect of over 40% in size; also: potency is read from the fitted curve at half-maximal effect
Procedure, shortened: as §6

[17] = qHTS RealTime-Glo MT Cell Viability Assay in HepG2 cells - 8 hour (AID 1224873); also: % is scaled to controls: 0 for no effect and ±100 for the full control effect; nearly all actives have a fitted effect of over 55% in size
Procedure, shortened: as §4

[18] = A CellTox Green Cytotoxicity Assay to monitor cytotoxicity in HepG2 cells - 24 hour (AID 1224878); also: nearly all actives have a fitted effect of over 45% in size; also: potency is read from the fitted curve at half-maximal effect; as to Cytotoxicity: % is scaled to controls: 0 for no effect and ±100 for the full control effect
Procedure, shortened: as §6

[19] = qHTS RealTime-Glo MT Cell Viability Assay in HEK293 cells - 0 hour (AID 1224880)
Procedure, shortened: as §5

[20] = qHTS assay to identify small molecule agonists of H2AX (AID 1224845; active = well fitted activation curve with a large enough effect in the signal ratio in the repeat runs, not every such curve was filed as active; the % refers to the signal ratio; also: potency is read from the fitted curve at half-maximal effect)
Procedure, shortened: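 Phospho-H2AX Ser139 measured by HTRF (ex 320 nm; em 665 and 620 nm) after 24 hr antibody incubation. Compounds, 15 concentrations, 0.76% DMSO, were applied to CHO-K1 cells for 3hr at 37C before lysis.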

Cl/C=C\CCl
inactive: Potency [1] | outcome [2] | Potency [3] | Potency [4] | activity change, positive = activation [5] 3.81% | Potency [6] | Potency [7] | Potency [8] | Potency [9] | Potency [10] | Potency [11] | max response [12] 11.8% | Potency [13] | Potency [14] | Potency [15] | Potency [16]

Cc1cc(C)cc(OP(=O)(Oc2cc(C)cc(C)c2)Oc2cc(C)cc(C)c2)c1
inactive: Potency [1] | outcome [2] | Potency [3] | Potency [4] | activity change, positive = activation [5] 0.886% | Potency [6] | Potency [7] | Potency [8] | Potency [9] | Potency [10] | Potency [11] | Potency [17] | max response [12] -16.9% | Potency [13] | Potency [14] | Potency [15] | Potency [18] | Potency [16] | Potency [19]

CCOP(=S)(OCC)OC(Cl)C(Cl)(Cl)Cl (configuration not stated)
inactive: Potency [1] | outcome [2] | Potency [3] | Potency [4] | activity change, positive = activation [5] 4.56% | Potency [6] | Potency [7] | Potency [8] | Potency [9] | Potency [11] | Potency [17] | max response [12] -10.7% | Potency [14] | Potency [15] | Potency [18] | Potency [16] | Potency [19]

c1ccc(OCC2CO2)cc1 (configuration not stated)
inactive: Potency [1] | outcome [2] | Potency [3] | Potency [6] | Potency [7] | Potency [8] | Potency [10] | Potency [11] | max response [12] 7.88% | Potency [13] | Potency [14] | Potency [15] | Potency [18] | Potency [16]

NC(=O)c1ccc(N)nc1
inactive: outcome [2] | Potency [3] | Potency [6] | Potency [8] | Potency [9] | Potency [10] | Potency [11] | Potency [13] | Potency [14] | Potency [15] | Potency [18] | Potency [16] | Potency [19]
active: Potency [1] 15.5 µM

CCN(CC)c1c([N+](=O)[O-])cc(C(F)(F)F)c(N)c1[N+](=O)[O-]
inactive: Potency [1] | outcome [2] | Potency [8] | Potency [9] | Potency [13] | Potency [19]
active: Potency [3] 113 µM | Potency [11] 12.3 µM | Potency [12] 21.9 µM

CCOP(=S)(OCC)SCCS(=O)(=O)CC
inactive: Potency [1] | outcome [2] | Potency [3] | Potency [4] | activity change, positive = activation [5] 1.7% | Potency [6] | Potency [7] | Potency [8] | Potency [9] | Potency [10] | Potency [11] | Potency [13] | Potency [14] | Potency [15] | Potency [18] | Potency [16] | Potency [19]

Cc1cccc(OP(=O)(Oc2cccc(C)c2)Oc2cccc(C)c2)c1
inactive: Potency [1] | outcome [2] | Potency [3] | Potency [6] | Potency [7] | Potency [8] | Potency [9] | Potency [10] | Potency [11] | Potency [17] | max response [12] 5.97% | Potency [13] | Potency [14] | Potency [15] | Potency [18] | Potency [16] | Potency [19]

COC(=O)N(C(=O)N1CO[C@@]2(C(=O)OC)Cc3cc(Cl)ccc3C2=N1)c1ccc(OC(F)(F)F)cc1
active: Potency [4] 8.35 µM
inactive: Potency [1] | outcome [2] | Potency [3] | activity change, positive = activation [5] -47.5% | Potency [6] | Potency [8] | Potency [10] | Potency [13] | Potency [14] | Potency [15] | Potency [18] | Potency [16] | Potency [19]

CCCOCC(=Nc1ccc(Cl)cc1C(F)(F)F)n1ccnc1
inactive: Potency [1] | outcome [2]
active: Potency [3] 101 µM | Potency [7] 48.9 µM | Potency [10] 48.9 µM | Potency [11] 43.6 µM | Potency [12] 48.9 µM | Potency [13] 48.9 µM | Potency [14] 43.6 µM | Potency [18] 43.6 µM | Potency [16] 43.6 µM

COc1cc(N)c(Cl)cc1C(=O)NC1CN2CCC1CC2 (configuration not stated)
inactive: Potency [1] | outcome [2] | Potency [3] | Potency [6] | Potency [9] | Potency [10] | Potency [11] | Potency [17] | max response [12] -15.3% | Potency [13] | Potency [15] | Potency [16] | Potency [19]

[Cd+2].[Cl-].[Cl-]
active: Potency [1] 55.4 µM | Potency [20] 50.9 µM and 56.6 µM | Potency [10] 24.8 µM and 7.76 µM | Potency [12] 12.4 µM | Potency [18] 22.1 µM and 38.9 µM | Potency [16] 19.7 µM and 24.5 µM
inactive: Potency [8] | Potency [9] | Potency [13] | Potency [19]
55.4 µM (active) and inactive: Potency [14]

O=C(Cl)c1ccc(Cl)cc1
inactive: Potency [1] | outcome [2] | Potency [3] | Potency [6] | Potency [8] | Potency [10] | Potency [17] | Potency [13] | Potency [14] | Potency [15] | Potency [18] | Potency [16] | Potency [19]

C1CCC2CCCCC2C1 (configuration not stated)
inactive: Potency [1] | outcome [2] | Potency [3] | Potency [4] | activity change, positive = activation [5] -0.0659% | Potency [6] | Potency [7] | Potency [8] | Potency [9] | Potency [10] | Potency [11] | max response [12] 15.5% | Potency [13] | Potency [14] | Potency [15] | Potency [18] | Potency [16] | Potency [19]

CCOP(=S)(OCC)SCS(=O)(=O)CC
inactive: Potency [1] | outcome [2] | Potency [3] | Potency [4] | activity change, positive = activation [5] -5.31% | Potency [6] | Potency [8] | Potency [10] | Potency [17] | Potency [13] | Potency [14] | Potency [15] | Potency [18] | Potency [16]
